# Experimental data: PubChem BioAssay (NCATS)
# Results filed as inconclusive are left out. A call without a number means that no potency is given here. Activity calls are given as the source filed them. Unless noted, calls follow the shape of the dose curve; as a rule, active = well fitted curve in the direction sought with a large enough effect; inconclusive = small, poorly fitted or top-dose-only effect, or another doubt; inactive = no such curve, though single readings can be large; an effect the other way counts as inactive or inconclusive.
# Tests used:
# [1] = qHTS for Inhibitors of Plasmodium falciparum (GB4) proliferation (AID 504315); also: nearly all actives have a fitted effect of over 50% in size
# Outline: (§1)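 Erythrocytes infected with P. falciparum line (0.3% parasitemia, 2.5% hematocrit final) incubated with compounds 72 h at 37 °C, 5% CO2; SYBR Green lysis buffer added, fluorescence read next day. Normalized to 0.29 uM artemisinin and DMSO.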
# [2] = qHTS for Inhibitors of Plasmodium falciparum (7G8) proliferation (AID 504316); also: nearly all actives have a fitted effect of over 65% in size
# Outline: as §1
# [3] = qHTS for Inhibitors of Plasmodium falciparum (HB3) proliferation (AID 504318); also: nearly all actives have a fitted effect of over 60% in size
# Outline: as §1
# [4] = qHTS for Inhibitors of Plasmodium falciparum (CP250) proliferation (AID 504320)
# Outline: as §1
# [5] = target: Atrial natriuretic peptide receptor 1 (Homo sapiens) (UniProt P16066); assay: Natriuretic polypeptide receptor (hNpr1) antagonism - Pilot CMLD screen (AID 1347052; calls by dose curve;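 also: cGMP level read as GloSensor luciferase luminescence after agonist stimulation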)
# [6] = target: Cytochrome P450 2C9 (Homo sapiens) (UniProt P11712); assay: qHTS Assay for Inhibitors and Substrates of Cytochrome P450 2C9 (AID 883); also: nearly all actives have a fitted effect of over 60% in size
# Outline: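 Signal: luciferase luminescence reporting luciferin produced by CYP2C9. Conditions: 10nM enzyme, Luciferin-H 100uM at KM, 25mM KPO4, 37C, 60 min NADPH-driven reaction. Reference: 57uM sulphaphenazole as 100% inhibition.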
# [7] = target: Cytochrome P450 2C19 (Homo sapiens) (UniProt P33261); assay: qHTS Assay for Inhibitors and Substrates of Cytochrome P450 2C19 (AID 899); also: nearly all actives have a fitted effect of over 60% in size
# Outline: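 Signal comes from luciferase acting on luciferin released by CYP2C19-mediated hydroxylation of Luciferin-H EGE, 10uM (KM). Assay mix: 5nM enzyme, 50mM KPO4; 60 min at 37C with NADPH regeneration. Data normalized against 57uM ketoconazole.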
# Potency is read from the fitted curve at half-maximal effect.
# Atrial natriuretic peptide receptor 1 (Homo sapiens), sequence (P16066 whole entry, looked up): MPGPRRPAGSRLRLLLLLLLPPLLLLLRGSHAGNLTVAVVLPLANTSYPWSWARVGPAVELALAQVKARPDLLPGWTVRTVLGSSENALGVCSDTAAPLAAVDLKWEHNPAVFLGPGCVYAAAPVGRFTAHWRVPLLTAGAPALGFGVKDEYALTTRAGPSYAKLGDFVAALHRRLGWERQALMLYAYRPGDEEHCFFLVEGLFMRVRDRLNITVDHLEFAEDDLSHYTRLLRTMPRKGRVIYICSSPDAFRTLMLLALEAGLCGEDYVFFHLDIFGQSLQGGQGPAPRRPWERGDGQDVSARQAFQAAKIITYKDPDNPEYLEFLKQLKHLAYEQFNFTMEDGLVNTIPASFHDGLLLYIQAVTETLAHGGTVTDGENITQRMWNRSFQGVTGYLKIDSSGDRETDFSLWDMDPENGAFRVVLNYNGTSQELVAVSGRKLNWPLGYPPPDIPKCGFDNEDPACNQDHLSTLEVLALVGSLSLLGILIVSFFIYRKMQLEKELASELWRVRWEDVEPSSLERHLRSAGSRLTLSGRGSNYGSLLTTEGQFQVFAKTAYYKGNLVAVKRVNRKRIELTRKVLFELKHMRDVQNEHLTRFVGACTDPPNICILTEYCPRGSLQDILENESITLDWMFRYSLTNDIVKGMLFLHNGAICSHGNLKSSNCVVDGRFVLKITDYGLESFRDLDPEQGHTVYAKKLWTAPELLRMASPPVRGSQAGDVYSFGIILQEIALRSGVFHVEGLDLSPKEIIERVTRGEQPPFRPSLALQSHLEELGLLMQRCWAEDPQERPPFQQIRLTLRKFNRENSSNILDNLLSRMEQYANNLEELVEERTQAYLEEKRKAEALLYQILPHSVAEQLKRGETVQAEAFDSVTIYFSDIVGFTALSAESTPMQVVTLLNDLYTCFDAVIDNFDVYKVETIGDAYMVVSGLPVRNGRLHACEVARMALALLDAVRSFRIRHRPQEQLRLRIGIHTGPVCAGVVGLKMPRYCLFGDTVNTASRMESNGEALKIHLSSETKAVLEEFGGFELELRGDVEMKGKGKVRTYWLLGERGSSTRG
# Cytochrome P450 2C19 (Homo sapiens), sequence (P33261 whole entry, looked up): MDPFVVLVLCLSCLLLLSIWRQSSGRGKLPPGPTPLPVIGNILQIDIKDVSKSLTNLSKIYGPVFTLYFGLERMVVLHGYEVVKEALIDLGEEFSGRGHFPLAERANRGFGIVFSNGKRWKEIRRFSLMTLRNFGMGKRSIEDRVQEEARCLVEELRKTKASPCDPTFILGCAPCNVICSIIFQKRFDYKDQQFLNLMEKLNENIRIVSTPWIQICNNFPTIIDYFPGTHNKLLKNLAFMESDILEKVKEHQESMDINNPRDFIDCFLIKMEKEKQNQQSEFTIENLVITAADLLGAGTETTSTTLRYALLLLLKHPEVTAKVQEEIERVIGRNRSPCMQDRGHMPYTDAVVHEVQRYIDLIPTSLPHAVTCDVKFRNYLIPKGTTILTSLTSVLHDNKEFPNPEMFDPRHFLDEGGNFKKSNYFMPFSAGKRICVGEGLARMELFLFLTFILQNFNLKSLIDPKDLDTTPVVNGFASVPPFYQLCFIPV
# Cytochrome P450 2C9 (Homo sapiens), sequence (P11712 whole entry, looked up): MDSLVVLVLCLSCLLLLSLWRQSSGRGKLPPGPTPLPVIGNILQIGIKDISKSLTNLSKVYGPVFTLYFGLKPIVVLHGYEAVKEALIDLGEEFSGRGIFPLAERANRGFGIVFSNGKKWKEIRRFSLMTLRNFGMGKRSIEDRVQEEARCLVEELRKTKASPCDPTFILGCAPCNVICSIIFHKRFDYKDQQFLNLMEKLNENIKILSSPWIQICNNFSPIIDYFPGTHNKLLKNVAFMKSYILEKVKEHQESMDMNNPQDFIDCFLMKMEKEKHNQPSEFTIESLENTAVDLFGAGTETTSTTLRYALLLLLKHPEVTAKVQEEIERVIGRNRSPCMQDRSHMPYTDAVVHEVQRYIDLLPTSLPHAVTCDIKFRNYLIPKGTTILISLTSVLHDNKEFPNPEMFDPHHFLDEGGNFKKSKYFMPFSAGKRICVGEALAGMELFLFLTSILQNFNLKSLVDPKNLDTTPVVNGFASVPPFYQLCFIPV
Compound,Potency [1],Potency [2],Potency [3],Potency [4],Potency [5],Potency [6],Potency [7]
COC(=O)C1=C(C(=O)OC)[C@@H]2N(C)c3ccccc3[C@@]23C[C@@H](C(=O)OC)N(C(=O)c2cc(C)oc2C)C3=N1,inactive,inactive,inactive,inactive,inactive,–,–
Cc1ccc([S+](=O)([O-])N(c2ccccc2)[S+](=O)([O-])C(F)(F)F)cc1,inactive,inactive,inactive,inactive,inactive,–,–
Cc1cc2c(c(=O)n1Cc1ccccc1)[C@H]1O[C@](CCCCN3C(=O)c4ccccc4C3=O)(Cc3ccccc31)O2,1900 nM (active),1690 nM (active),1690 nM (active),1350 nM (active),inactive,–,–
COc1ccc2c(c1)O[C@@H](c1ccc3c(c1)OCO3)[C@H](OC(=O)N[C@H](C)C1CCCCC1)C2=O,inactive,inactive,inactive,inactive,inactive,–,–
C[C@@H]1CC[C@H]2C(=O)N(Cc3ccccc3)C[C@H](O)CN2[C@@H]1c1ccc(Br)cc1,1690 nM (active),–,–,–,2990 nM (active),–,–
CC(=O)C1=C(C)N(Cc2ccccc2)C(=O)NC1c1ccc(Br)cc1 (stereo not given),inactive,inactive,inactive,inactive,inactive,–,–
N#CCCCSc1nnnn1-c1cc(C(F)(F)F)cc(C(F)(F)F)c1,inactive,inactive,–,–,inactive,–,–
COC(=O)CC=C[C@@H](C)[C@@H](C=NOC[C@@H](O)COCc1ccco1)NS(=O)(=O)c1ccc(C)cc1,inactive,–,–,–,inactive,–,–
COC(=O)CC=C[C@@H](C)[C@@H](COc1ccccc1Br)OC,inactive,inactive,inactive,inactive,944 nM (active),–,–
COc1ccc2c3c(c(=O)oc2c1)[C@H]1O[C@](c2ccsc2)(Cc2ccccc21)O3,1690 nM (active),–,–,–,inactive,–,–
CCCNC(=O)OC[C@H]1O[C@H](CCON=C(C)CCN2CCCc3nc(C)c(C)cc32)C=C[C@H]1Oc1ccc(OC)cc1,1900 nM (active),1350 nM (active),1690 nM (active),–,inactive,–,–
O=C1C2=C(C(=O)c3ccccc31)[C@H]1O[C@](CCCCN3C(=O)c4ccccc4C3=O)(Cc3ccccc31)O2,1690 nM (active),1690 nM (active),1690 nM (active),inactive,inactive,–,–
C=C(CO[C@@H]1C=C[C@@H](c2ccccc2)O[C@@H]1COC)c1ccccc1,1510 nM (active),–,–,–,inactive,–,–
C#CCN1C(=O)[C@]2(O[C@H](C)CC3=CCCC32)c2c(Br)cccc21 (stereo not given in full),inactive,inactive,inactive,inactive,inactive,–,–
C=CCN1c2ccccc2[C@]23C[C@@H](C(=O)OC)N(C(=O)Nc4ccccc4F)C2=NC(C(=O)OC)=C(C(=O)OC)[C@H]13,inactive,inactive,inactive,inactive,inactive,–,–
C[C@@H]1CC[C@H]2C(=O)O[C@H](COc3ccc(C(C)(C)C)cc3)CN2[C@@H]1c1ccc(Br)cc1,inactive,inactive,inactive,–,inactive,–,–
CCN1C(=NCCCOC(C)C)NC(c2ccccc2)C(C(=O)OC)=C1C (stereo not given),inactive,inactive,inactive,inactive,inactive,–,–
CC(C)=CCN1C(=O)[C@]2(O[C@H](C)CC3=CCCC32)c2c(Br)cccc21 (stereo not given in full),inactive,inactive,inactive,inactive,inactive,–,–
CC(CCN1CCCCc2nc(C)c(C)cc21)=NO[C@@H](C)CN1CCCCc2nc(C)c(C)cc21,inactive,inactive,inactive,–,inactive,–,–
C=CCN1C(=O)[C@]2(O[C@H](C)CC3=CCCC32)c2c(Br)cccc21 (stereo not given in full),inactive,inactive,–,–,inactive,–,–
COc1ccc([C@]23Cc4ccccc4[C@H](O2)c2c(c4ccc(OC)cc4oc2=O)O3)cc1,1900 nM (active),1690 nM (active),–,–,inactive,–,–
C=COCCN1C=C(C(=O)OCC)C(c2ccccc2)NC1=O (stereo not given),inactive,inactive,inactive,inactive,inactive,–,–
CC1=C[C@@H](C)OC2(C1)C(=O)N(Cc1ccc(Br)cc1)c1cccc(Br)c12 (stereo not given in full),inactive,inactive,–,–,inactive,–,–
CCN1C(=NCc2cccc(C(F)(F)F)c2)NC(c2cccs2)C(C(=O)OC)=C1C (stereo not given),inactive,inactive,inactive,inactive,inactive,–,–
COCCN1C(=O)N[C@@H](CCc2ccccc2)[C@@H](C(=O)OC)[C@H]1C,inactive,inactive,inactive,–,inactive,–,–
Cc1ccccc1Nc1oc(-c2ccccc2)nc1-c1ccccc1,1900 nM (active),1690 nM (active),1690 nM (active),–,inactive,–,–
COCOc1cc(OC)ccc1C(=O)C=Cc1ccc([N+](=O)[O-])cc1,1690 nM (active),–,–,–,inactive,–,–

Compound,Potency [1],Potency [2],Potency [3],Potency [4],Potency [5],Potency [6],Potency [7]
COC1=CC2C(=O)C(C(c3ccccc3)C2C)C1(O)c1cccc(OC)c1 (stereo not given),inactive,inactive,inactive,inactive,inactive,–,–
COCCN1C(=O)N[C@@H](CCc2ccccc2)[C@H](C(=O)OC)[C@H]1C,inactive,inactive,inactive,inactive,inactive,–,–
CCc1cc2c(nc1CC)CCN(CCC(C)=NOC[C@@H](O)COCc1ccco1)C2,inactive,1510 nM (active),–,inactive,inactive,–,–
COC(=O)CCC(=O)OC1(C)C(=O)C=C2C=C(C3CC3)N(Cc3ccco3)C=C2C1=O (stereo not given),inactive,inactive,inactive,inactive,inactive,–,–
C=CCN=C1NC(c2cccc(F)c2)C(C(=O)OC)=C(C)N1Cc1ccccc1 (stereo not given),inactive,inactive,inactive,inactive,inactive,–,–
COC(=O)NC(c1ccccc1)c1c[nH]c2ccc(OC)cc12 (stereo not given),inactive,inactive,inactive,inactive,inactive,–,–
CC(C)=CCN1C(=O)[C@]2(OCCC=C[C@H]2C)c2c(Br)cccc21,inactive,inactive,inactive,inactive,inactive,–,–
COC(=O)N[C@H](c1ccccc1)C(C(=O)OC)C(=O)OC,1510 nM (active),1900 nM (active),1900 nM (active),inactive,inactive,–,–
COC(=O)c1ccc(CN2C(=O)[C@]3(OCCC=C[C@@H]3C)c3cc(OC)ccc32)cc1,inactive,inactive,–,inactive,inactive,–,–
COCCN1C(=NCC(C)C)NC(c2ccccc2)C(C(=O)OC)=C1C (stereo not given),inactive,inactive,inactive,inactive,inactive,–,–
COCCN1C(=O)C2=C(C1=O)C1N(C)c3ccccc3[C@@]13C[C@@H](CO)N(S(=O)(=O)c1ccc(OC)cc1)C3=N2 (stereo not given in full),inactive,inactive,inactive,inactive,inactive,–,–
COc1cccc([C@H]2Oc3ccc(OC)cc3C(=NO[C@@H](C)c3cn([C@H](CO)Cc4ccccc4)nn3)[C@H]2O)c1,inactive,inactive,inactive,inactive,inactive,–,–
CCCNC(=O)OC[C@H]1O[C@H](CCON=CC[C@@H]2C=C[C@H](OC(C)=O)[C@@H](COC(C)=O)O2)C=C[C@H]1Oc1ccc(OC)cc1,inactive,inactive,inactive,inactive,inactive,–,–
C[C@@H]1NC(=O)[C@@H](C)COC(=O)[C@H](C)NC(=O)[C@@H](C)COC1=O,inactive,inactive,inactive,inactive,inactive,–,–
COC(=O)[C@@H](NC(=O)O[C@@H]1C(=O)c2cc(Br)ccc2O[C@H]1c1cccc(OC)c1)C(C)C,inactive,inactive,inactive,inactive,inactive,–,–
CC#CCN1C(=O)NC(c2ccccc2)C(C(=O)OC)=C1C (stereo not given),inactive,inactive,inactive,inactive,inactive,–,–
COc1ccc(COC(=O)NN=C2C[C@@H](O)[C@@H](O)[C@@H]3[C@H]4C(=O)N(c5ccc(F)cc5F)C(=O)[C@@H]4CC[C@H]23)cc1,inactive,inactive,inactive,inactive,inactive,–,–
CC#CCN1C(=O)NC(c2ccccc2)C(C(=O)OCC)=C1c1ccccc1 (stereo not given),inactive,inactive,inactive,inactive,inactive,–,–
CC(CCC(=O)OC[C@H]1O[C@H](C#Cc2ccccc2)C=C[C@H]1Oc1ccc(C)cc1)=NO[C@H](C)c1cn([C@@H]2COC[C@@H]2O)nn1,inactive,inactive,–,inactive,inactive,–,–
COC(=O)N1C(C2CC2)=Cc2ccccc2C1CC(C)=O (stereo not given),inactive,inactive,–,inactive,inactive,–,–
COCCN1C=C2C(=O)C(C)(OC(=O)C3CCCC3)C(=O)C=C2C=C1c1ccsc1 (stereo not given),inactive,inactive,inactive,inactive,inactive,–,–
O=C1CCCC=C1[C@@H](O)CCOC(c1ccccc1)(c1ccccc1)c1ccccc1,1510 nM (active),1690 nM (active),1510 nM (active),–,inactive,794 nM (active),251 nM (active)
COc1cccc([C@H]2Oc3ccc(OC)cc3C(=NOC[C@@H](C)[C@H](OCc3ccccc3)C(C)C)[C@H]2O)c1,inactive,inactive,–,inactive,inactive,–,–
CC1(OC(=O)C2CCCC2)C(=O)C=C2C=C(c3ccsc3)N(Cc3ccccc3)C=C2C1=O (stereo not given),inactive,inactive,–,inactive,inactive,–,–
C[C@@H]1C=CCCO[C@]12C(=O)N(Cc1ccc(Br)cc1)c1ccccc12,inactive,inactive,–,inactive,inactive,–,–
COC(=O)C(=Cc1cc(Br)c(OC)c(Br)c1)C(=O)OC,inactive,inactive,–,inactive,inactive,–,–
COCCN1C(=O)N(C)C(c2ccccc2)C(C(C)=O)=C1C (stereo not given),inactive,inactive,inactive,inactive,inactive,–,–
